Several values for one entry are separate records, joined by “and”; a condition that tells them apart may be missing. Equal values may be shown once. Activity calls are given as the source filed them.
What was measured:
[1] = anti-His antibody binders, primary screen, artefact control for SMM control protein annotation, biochemical, small-molecule microarray, 635 nm fluorescence (AID 1128); settings: anti-His Alexa647 antibody binding, higher = more signal;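 further: score merges feature fluorescence with signal-to-noise for each printed compound spot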
[2] = tested on: Human papillomavirus type 1a E7 protein (residues 1-88); experiment: HPV1a E7 small-molecule binders, primary screen, biochemical, small-molecule microarray, residues 1-88, 635 nm (AID 1129); settings: small-molecule microarray binding, fluorescence 635 nm; higher = more signal
[3] = target: Focal adhesion kinase 1 (Homo sapiens) (UniProt Q05397); experiment: small-molecule microarray binders of FAK, primary screen, biochemical, 635/667 nm fluorescence, BSA, DTT (AID 1130); settings: PTK2 binding, 635 nm fluorescence, higher = more signal;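 further: composite of spot emission at 667 nm and signal to noise over triplicate slides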
[4] = tested on: Fibrinogen (Alexa647-labelled); experiment: fibrinogen binders on compound microarrays, profiling panel, artefact control for SMM control-protein annotation, biochemical, small-molecule microarray, 635/667 nm fluorescence (AID 1131); settings: fibrinogen-A647 binding fluorescence, higher = more signal;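 further: z-score merges 667 nm fluorescence with per-spot signal-to-noise over triplicate slides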
[5] = target: Follistatin (Homo sapiens) (UniProt P19883); experiment: follistatin binders on small-molecule microarrays, primary screen, biochemical, small-molecule microarray, 635/667 nm fluorescence (AID 1132); settings: FST binding, 635 nm fluorescence, higher = more signal
[6] = target: Fibroblast growth factor 2 (Homo sapiens) (UniProt P09038); experiment: FGF2 binders on small-molecule microarrays, primary screen, biochemical, small-molecule microarray, 635/667 nm fluorescence (AID 1133); settings: small-molecule microarray binding, FGF2, fluorescence 635/667; higher = more signal
[7] = mitochondrial membrane potential change in A549 cells, profiling panel, cell-based, JC-1 fluorescence, basal, 24 h, 100 nL (AID 1138); settings: higher = more signal;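 further: A549 lung adenocarcinoma cells under basal conditions with no added stimulus; test concentration not given here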
Lefty1 = Lefty1 binders on small-molecule microarrays, primary screen, biochemical, small-molecule microarray, 635/667 nm fluorescence (AID 1139); settings: small-molecule microarray binding, fluorescence 635/667; higher = more signal
[8] = tested on: wheat germ agglutinin (Triticum aestivum), Alexa647-labelled; experiment: wheat germ agglutinin binders on compound microarrays, profiling panel, artefact control for SMM control-protein annotation, biochemical, small-molecule microarray, 635/667 nm fluorescence (AID 1140); settings: WGA-A647 binding, 635 nm fluorescence, higher = more signal;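 further: score merges 667 nm feature emission with signal to noise over triplicate slides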
[9] = target: Luciferin 4-monooxygenase (Photinus pyralis) (UniProt P08659); experiment: firefly luciferase enzyme inhibitors, primary screen, biochemical, luminescence, purified enzyme, 2006 set (AID 1141); settings: SteadyGlo luminescence, 30 min, higher = more signal, called active from +8 up or from −8 down;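 further: cell-free assay with purified firefly luciferase at 100 ng per well in PBS; test concentration not given here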
Sequence of Luciferin 4-monooxygenase (Photinus pyralis) (P08659 whole entry, looked up): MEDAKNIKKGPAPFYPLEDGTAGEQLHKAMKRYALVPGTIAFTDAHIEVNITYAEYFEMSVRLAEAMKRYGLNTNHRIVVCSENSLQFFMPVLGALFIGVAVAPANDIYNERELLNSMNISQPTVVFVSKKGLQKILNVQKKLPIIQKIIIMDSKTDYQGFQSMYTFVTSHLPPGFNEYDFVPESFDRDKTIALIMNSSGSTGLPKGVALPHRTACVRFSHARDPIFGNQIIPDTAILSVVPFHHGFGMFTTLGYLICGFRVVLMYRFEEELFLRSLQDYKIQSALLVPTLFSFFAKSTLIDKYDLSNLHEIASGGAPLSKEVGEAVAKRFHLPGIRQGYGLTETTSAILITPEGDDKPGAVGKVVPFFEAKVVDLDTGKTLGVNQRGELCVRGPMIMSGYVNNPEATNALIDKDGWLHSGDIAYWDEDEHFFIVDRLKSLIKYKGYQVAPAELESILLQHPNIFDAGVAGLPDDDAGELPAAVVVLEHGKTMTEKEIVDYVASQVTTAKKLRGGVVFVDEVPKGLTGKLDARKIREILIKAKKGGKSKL

Sequence of Fibroblast growth factor 2 (Homo sapiens) (P09038 whole entry, looked up): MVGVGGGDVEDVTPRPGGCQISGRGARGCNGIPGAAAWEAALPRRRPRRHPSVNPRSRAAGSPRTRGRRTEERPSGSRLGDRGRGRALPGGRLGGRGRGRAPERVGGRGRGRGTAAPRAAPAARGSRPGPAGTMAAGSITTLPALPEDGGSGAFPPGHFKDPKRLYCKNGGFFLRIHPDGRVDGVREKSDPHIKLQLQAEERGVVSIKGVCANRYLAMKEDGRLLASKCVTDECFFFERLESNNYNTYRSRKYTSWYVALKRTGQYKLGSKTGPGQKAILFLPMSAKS
Sequence of Follistatin (Homo sapiens) (P19883 whole entry, looked up): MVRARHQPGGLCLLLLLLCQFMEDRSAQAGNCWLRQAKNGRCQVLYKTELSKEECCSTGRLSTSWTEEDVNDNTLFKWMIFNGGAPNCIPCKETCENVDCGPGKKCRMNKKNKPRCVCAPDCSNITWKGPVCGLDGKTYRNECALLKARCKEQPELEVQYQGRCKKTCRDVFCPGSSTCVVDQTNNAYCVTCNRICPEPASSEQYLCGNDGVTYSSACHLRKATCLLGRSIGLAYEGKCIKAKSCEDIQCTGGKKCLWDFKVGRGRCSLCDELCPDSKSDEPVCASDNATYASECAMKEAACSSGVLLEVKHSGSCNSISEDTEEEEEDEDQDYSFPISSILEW
Sequence of Focal adhesion kinase 1 (Homo sapiens) (Q05397 whole entry, looked up): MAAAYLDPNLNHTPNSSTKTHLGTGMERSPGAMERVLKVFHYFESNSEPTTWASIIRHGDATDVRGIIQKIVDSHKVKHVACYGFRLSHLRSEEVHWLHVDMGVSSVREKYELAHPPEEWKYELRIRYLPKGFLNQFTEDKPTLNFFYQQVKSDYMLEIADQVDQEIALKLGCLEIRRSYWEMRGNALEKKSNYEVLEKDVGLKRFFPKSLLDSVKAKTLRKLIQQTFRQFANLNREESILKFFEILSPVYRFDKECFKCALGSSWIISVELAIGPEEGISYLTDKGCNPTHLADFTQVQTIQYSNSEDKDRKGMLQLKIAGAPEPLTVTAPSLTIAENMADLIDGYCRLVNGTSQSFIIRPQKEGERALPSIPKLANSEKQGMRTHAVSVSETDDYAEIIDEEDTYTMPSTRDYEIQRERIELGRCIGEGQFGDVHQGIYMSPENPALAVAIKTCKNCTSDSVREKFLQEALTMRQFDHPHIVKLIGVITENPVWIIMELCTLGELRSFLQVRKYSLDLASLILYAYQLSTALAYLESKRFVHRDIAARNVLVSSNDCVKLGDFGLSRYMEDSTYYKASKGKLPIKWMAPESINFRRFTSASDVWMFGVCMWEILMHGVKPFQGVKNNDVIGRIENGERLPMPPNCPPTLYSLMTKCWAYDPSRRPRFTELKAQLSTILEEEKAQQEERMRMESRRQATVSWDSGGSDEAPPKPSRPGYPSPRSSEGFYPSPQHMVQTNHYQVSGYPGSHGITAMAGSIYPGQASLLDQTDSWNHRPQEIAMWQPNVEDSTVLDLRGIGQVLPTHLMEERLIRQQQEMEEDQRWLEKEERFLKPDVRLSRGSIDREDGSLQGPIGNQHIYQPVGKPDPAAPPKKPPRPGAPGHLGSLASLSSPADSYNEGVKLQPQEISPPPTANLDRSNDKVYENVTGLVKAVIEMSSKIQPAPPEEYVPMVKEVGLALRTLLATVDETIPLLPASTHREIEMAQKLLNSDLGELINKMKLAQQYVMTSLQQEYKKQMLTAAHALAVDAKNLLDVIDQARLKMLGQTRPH

Row | SMILES | composite z-score [1] | composite z-score [2] | composite z-score [3] | composite z-score [4] | composite z-score [5] | composite z-score [6] | z-score [7] | composite z-score (Lefty1) | composite z-score [8] | z-score [9]
1 | CCC[C@@H]1C[C@@]1(CCC)[C@@H](NC(=O)c1ccc(-c2ccccc2)cc1)c1cccc(Cl)c1 | -0.844 and 1.8 | -0.817 and 0.53 | 0.589 and 0.541 | -0.427 and 0.367 | -0.0957 and 0.115 | -0.817 and -0.244 | 0.122 and 1.45 | -0.16 and -0.268 | -0.463 and 0.469 | 1.01 (inactive) and 1.76 (inactive)
2 | C=CCN(C(=O)C1N(C(C)(C)CO)C(=O)C2C(C(=O)O)C3C=CC21O3)C(C)(C)C (stereo not given) | -0.574 and -1.26 | -0.937 and -0.349 | -0.892 and -0.328 | -2.12 and 0.119 | -1.98 and -1.82 | -2.47 and -2.04 | -0.377 and 0.637 | -2.81 and -2.22 | -1.64 and 0.157 | 0.0864 (inactive) and -0.639 (inactive)
3 | CC(C)CCN1CCc2nc(-c3ccccc3)c3c(c2C1)CO[C@@H](C)C3 | 0.554 | 0.669 | 0.304 | 0.436 | 0.785 | 0.528 | 1.19 | 0.631 | 0.931 | -1.17 (inactive)
4 | CC(CO)N1C(=O)[C@@H]2C3C(=O)OCCC=C[C@H]3OC23C=CCN(Cn2nnc4ccccc42)C(=O)[C@@H]13 (stereo not given in full) | 0.398 and 1.77 | -0.66 and 0.136 | -0.244 and -0.0494 | -0.332 and -0.0118 | -0.93 and 0.345 | -1.31 and -0.224 | -0.469 and -0.766 | -1.34 and 0.247 | -0.711 and -0.23 | 0.0511 (inactive) and 0.399 (inactive)
5 | COC(=O)[C@@]1(Cc2ccc(F)cc2)[C@H]2c3cc(C(=O)N4CCCC4)n(Cc4c(CO)[nH]cc(C)c4=O)c3C[C@H]2CN1C(=O)c1ccccc1 | 2.37 and 2.39 | 0.709 and 1.18 | 1.1 and 1.41 | 1.01 and -0.216 | 0.529 and 0.121 | -0.351 and -0.789 | 0.395 and 0.404 | -0.212 and -1.02 | 1.16 and 0.234 | 2.01 (inactive) and 1.01 (inactive)
6 | CCCNC(=O)OC[C@H]1O[C@H](CCON=C(C)CCN2CCc3nc(-c4ccccc4)c(-c4ccccc4)cc3C2)C=C[C@@H]1Oc1ccc(OC)cc1 | 1.29 | 0.0969 | 0.301 | 0.283 | 0.295 | 0.279 | 1.87 | 0.236 | 0.356 | -0.076 (inactive)
7 | COCn1c2ccccc2c2nnc(C(C)=O)nc21 | 0.185 and -0.0618 | -0.582 and -0.0453 | 0.0699 and -0.0566 | -0.0349 and 0.202 | 0.295 and 0.221 | 0.537 and 0.273 | -1.22 and -1.45 | 0.419 and 0.53 | -0.114 and -0.144 | 0.891 (inactive) and 0.305 (inactive)
8 | C[C@@H]1CC[C@H]2C(=O)NC[C@@H](O)CN2[C@H]1c1ccc(Br)cc1 | -0.035 and -0.372 | -0.165 and -0.298 | 0.0377 and -0.438 | -0.0102 and 0.0552 | -0.175 and -0.142 | 0.0825 and 0.314 | -0.386 and 1.68 | 0.396 and 0.0488 | -0.2 and -0.0411 | 0.29 (inactive) and -0.467 (inactive)
9 | CC[C@@H]1C(Sc2ccccc2)C(C(=O)O)[C@H](c2ccc(C)cc2)N1S(=O)(=O)c1ccc(C)cc1 (stereo not given in full) | 1.81 and 0.489 | 1.25 and 1.17 | 0.994 and 0.704 | 1.03 | 0.427 and 0.634 | -0.375 and -0.193 | -0.102 and 0.13 | -0.642 and 0.533 | 0.707 and 0.804 | 0.534 (inactive) and -0.0047 (inactive)

Reference: PubChem BioAssay
